In the supplement of paper PMC10503962:

These compounds were tested on Trichuris muris adult worms (assay: mean motility score (Paragon pixel variance) of adult worms (arbitrary units); higher = more motile worms, i.e. less anthelmintic effect; extreme values may be limits of the assay). Conditions: 100 µM; 24 h.
How it was run: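 Films of 200 frames spaced 100 ms apart were taken on an automated phenotyping platform after worms had spent 24 h at 37°C and 5% CO2. Those worms were single adult Trichuris muris from infected NOD SCID mice, each in a 96-well plate well with 100 μL RPMI-1640 plus antibiotics and drug at 100 μM (1% v/v DMSO). Paragon pixel-variance analysis produced the motility score, averaged over replicate wells. Testing used three worms in three wells per drug across three separate occasions, with vehicle and positive controls.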
`CN(CCOc1ccc(CC2SC(=O)NC2=O)cc1)c1ccccn1` (centres undefined) [rosiglitazone] showed a mean motility score of 603. With `Cl.Clc1ccccc1CN1CCc2sccc2C1` [ticlopidine hydrochloride] the mean motility score was 663. `Oc1ncc(F)c(O)n1` [fluorouracil] showed a mean motility score of 3090. `Nc1ccc(S(N)(=O)=O)cc1` [sulfanilamide] gave a mean motility score of 2370. With `C[C@@H](C(=O)O)c1ccc(-c2ccccc2)c(F)c1` [tarenflurbil] the mean motility score was 2130. In the case of `CCCCNc1cc(C(=O)O)cc(S(N)(=O)=O)c1Oc1ccccc1` [bumetanide], the mean motility score is reported as 4880. Compound `CO[C@@]1(NC(=O)CSCC#N)C(=O)N2C(C(=O)[O-])=C(CSc3nnnn3C)CS[C@@H]21.[Na+]` [cefmetazole sodium] has a mean motility score of 2040. For `C#Cc1cccc(Nc2ncnc3cc(OCCOC)c(OCCOC)cc23)c1` [erlotinib], the mean motility score was 1720. For `CC(C)(Oc1ccc(C2CC2(Cl)Cl)cc1)C(=O)O` (centres undefined) [ciprofibrate], the mean motility score was 2070. `Cn1cnc([N+](=O)[O-])c1Sc1ncnc2nc[nH]c12` [azathioprine] was tested, and the mean motility score was 3550. For `Oc1nc2ccccc2n1C1CCN(CCCC(c2ccc(F)cc2)c2ccc(F)cc2)CC1` [pimozide], the mean motility score was 0. For `Cc1ccc(O)c(-n2nc3ccccc3n2)c1` [drometrizole], the mean motility score was 2400. `NCCCC[C@H](N[C@@H](CCc1ccccc1)C(=O)O)C(=O)N1CCC[C@H]1C(=O)O` [lisinopril] was tested, and the mean motility score was 1970. `CN1CCN(CCCN2c3ccccc3Sc3ccc(C(F)(F)F)cc32)CC1.Cl.Cl` [trifluoperazine dihydrochloride] was tested, and the mean motility score was 0.
